Results taken from PubChem BioAssay.
Active and inactive are the calls of the source. Rule as the data show it, unless noted: active = nuclear beta-catenin stimulation mostly above about 4.2% (no sharp cut-off); inactive = mostly below about 10%.

Experiments:
[1] = liver-stage malaria parasite load reduction – cell-based, known kinase inhibitor set, luminescence, hepatoma host viability (AID 624392; call rule not given here;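 also: infected cells incubated roughly two days before readout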); details: Plasmodium liver stage in hepatoma cells, luciferase luminescence, concentration not given here; liver cell % of control: measured here: host liver cell viability; parasite % of control: stronger effect = lower value
[2] = altered dexamethasone sensitivity, NF-kB reporter, cell-based, luciferase, IL-1B stimulus (AID 624486; call rule not given here;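 as to percent of negative control (+Dex): 100% = mean signal of vehicle control wells on the plate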); details: IL-1B + dexamethasone, luminescence; percent of negative control (+Dex): actives lie on both sides, concentration not given here; z-score: measured here: IL-1B alone, no Dex
[3] = target: Cellular tumor antigen p53 (Homo sapiens) (UniProt P04637); experiment: GFP-p53 level modulators in HPV16+ cells – imaging, known kinase inhibitor set, EGFP/DsRed ratio (AID 1053116; call rule not given here;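 also: cells exposed to compounds for 24 h at 37 °C before reading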); details: GFP-p53 stability, stronger effect = higher value; EGFP object count: measured here: GFP-p53 positive objects count
Sequence of Cellular tumor antigen p53 (Homo sapiens) (P04637 whole entry, looked up): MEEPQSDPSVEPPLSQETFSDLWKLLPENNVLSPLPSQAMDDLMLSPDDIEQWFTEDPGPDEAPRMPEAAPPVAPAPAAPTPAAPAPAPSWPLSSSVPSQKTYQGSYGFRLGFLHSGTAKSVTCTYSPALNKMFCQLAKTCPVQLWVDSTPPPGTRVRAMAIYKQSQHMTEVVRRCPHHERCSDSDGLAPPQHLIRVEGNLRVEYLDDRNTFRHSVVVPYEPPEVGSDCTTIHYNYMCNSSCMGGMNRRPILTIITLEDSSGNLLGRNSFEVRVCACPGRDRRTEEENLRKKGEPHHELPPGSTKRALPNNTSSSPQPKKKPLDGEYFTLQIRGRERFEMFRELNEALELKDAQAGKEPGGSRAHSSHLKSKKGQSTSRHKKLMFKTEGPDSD

[4] = inducers of IRF3 signaling, differentiated THP-1 – cell-based, PMA-stimulated THP-1, luminescence (AID 1053176; call rule not given here); details: PMA-differentiated THP-1, IRF3 reporter luminescence; stronger effect = higher value
[5] = Wnt pathway potentiators raising nuclear beta-catenin – imaging, WNT3A-conditioned medium, mouse C2C12, NPC library, primary screen (AID 1117326); details: stronger effect = higher value
[6] = stimulators of insulin release from INS-1E, primary screen, cell-based, 5 mM glucose, NPC library (AID 1117329;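 active = compound raises insulin release from rat beta cells at 5 mM glucose, no numeric limit stated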); details: rat INS-1E insulin secretion, at 10 µM, stronger effect = higher value
[7] = growth inhibition of GSK3B-pretreated HCT116 cells – cell-based, CellTiter-Glo, 0.2 to 20 µM (AID 1117336;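 active = compounds lowering colon cancer cell viability after pretreatment blocking the GSK3B kinase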); details: HCT116 viability after GSK3B inhibitor, at 20 µM, stronger effect = higher value
[8] = inhibition of endothelial tube formation, primary screen, imaging, VEGF stimulated, CD31 staining, tube area, NPC library (AID 1117340;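 active = compound that reduces growth-factor-driven endothelial tube area in a mixed cell culture, no cutoff stated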); details: VEGF-stimulated ADSC/ECFC co-culture, at 10 µM, stronger effect = higher value
[9] = GLP1 release stimulators, primary, NCI-H716, NPC library (AID 1117341;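 active = compound raises GLP1 secretion from the human gut endocrine cells, with no numeric limit stated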); details: NCI-H716 cells, at 10 µM, stronger effect = higher value
[10] = HCT116 colon cancer cell growth inhibition, primary screen, CellTiter-Glo luminescence, NPC library (AID 1117342;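 active = compounds that lower survival of HCT116 colon cancer cells in the luminescence readout, no numeric limit stated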); details: at 20 µM (top of the series)
[11] = reduced SW480 viability measured with CellTiter-Glo, NPC library, primary (AID 1117343;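 active = compounds that lower viability of the colon cancer cells in the luminescence readout, with no numeric limit stated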); details: CellTiter-Glo luminescence; at 20 µM (top of the series)
[12] = NPC library primary testing for decreased DLD-1 cell viability via CellTiter-Glo (AID 1117346;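 active = compounds that lower survival of DLD-1 colon cancer cells in the luminescence readout, no cutoff given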); details: DLD-1 viability, CellTiter-Glo luminescence; at 20 µM (top of the series)
[13] = C. elegans survival during P. aeruginosa infection – whole organism (AID 651566; call rule not given here;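 also: tested at 14 µM; sign flipped so higher z means a lower ratio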); details: C. elegans killed by P. aeruginosa, survival ratio
[14] = pro-inflammatory signaling induction in mouse macrophages – cell-based, murine, luminescence (AID 652131; call rule not given here); details: murine macrophage pro-inflammatory reporter, stronger effect = higher value
[15] = MELAS cybrid and Rieske KO viability enhancers – cell-based, MELAS cybrids, Rieske KO mouse fibroblasts, CellTiter-Glo, primary screen (AID 1508586;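 active = mean z-score across replicates of 1.96 or higher in either the MELAS or the Rieske mutant cell line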;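 also: z relative to plate mean and SD of compound and empty wells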); details: low glucose

SMILES: Cn1cc(C2=C(c3cn(CCCNC(N)=N[N+](=O)[O-])c4ccccc34)C(=O)NC2=O)c2ccccc21
- liver cell % of control [1]: 106%
- parasite % of control [1]: 62.5% (inactive)
- percent of negative control (+Dex) [2]: 102% (inactive)
- z-score [2]: -0.575
- EGFP object count [3]: 2.5
- EGFP/DsRed ratio [3]: 0.0481 (inactive)
- fraction signal [4]: 0.0015 (inactive)

SMILES: COP(=S)(OC)Oc1ccc(S(=O)(=O)N(C)C)cc1
- nuclear beta-catenin stimulation ([5]; at 10 µM): -1.9% (inactive)
- nuclear beta-catenin stimulation ([5]; stimulation, at 2 µM): -0.5%
- insulin secretion stimulation [6]: 0.3% (inactive)
- viability decrease [7]: -11.8% (inactive)
- tube area decrease [8]: -6.5% (inactive)
- GLP1 secretion stimulation [9]: -1.2% (inactive)
- inhibition of viability [10]: 4.9% (inactive)
- viability decrease (inhibition) [11]: 6.4% (inactive)
- viability decrease (inhibition) [12]: 0% (inactive)

SMILES: Nc1ccccc1C(=O)OCC(O)CO (stereo not given)
- nuclear beta-catenin stimulation ([5]; at 10 µM): 3.1% (inactive)
- nuclear beta-catenin stimulation ([5]; stimulation, at 2 µM): 3.4%
- insulin secretion stimulation [6]: -1.4% (inactive)
- viability decrease [7]: -40% (inactive)
- tube area decrease [8]: 21.1% (inactive)
- GLP1 secretion stimulation [9]: -1.2% (inactive)
- inhibition of viability [10]: -0.1% (inactive)
- viability decrease (inhibition) [11]: -4.5% (inactive)
- viability decrease (inhibition) [12]: -4.9% (inactive)

SMILES: CCOC(=O)C(c1c(O)c2ccccc2oc1=O)c1c(O)c2ccccc2oc1=O
- nuclear beta-catenin stimulation ([5]; at 10 µM): -0.3% (inactive)
- nuclear beta-catenin stimulation ([5]; stimulation, at 2 µM): -0.6%
- insulin secretion stimulation [6]: -0.8% (inactive)
- viability decrease [7]: 13% (inactive)
- tube area decrease [8]: -8.4% (inactive)
- GLP1 secretion stimulation [9]: -0.8% (inactive)
- inhibition of viability [10]: 5.5% (inactive)
- viability decrease (inhibition) [11]: -18.7% (inactive)
- viability decrease (inhibition) [12]: 3.4% (inactive)

SMILES: O=C(O)c1cc(Oc2ccc(C(F)(F)F)cc2Cl)ccc1[N+](=O)[O-]
- nuclear beta-catenin stimulation ([5]; at 10 µM): 1.4% (inactive)
- nuclear beta-catenin stimulation ([5]; stimulation, at 2 µM): 0.5%
- insulin secretion stimulation [6]: 4.1% (inactive)
- viability decrease [7]: -10.9% (inactive)
- tube area decrease [8]: 0.3% (inactive)
- GLP1 secretion stimulation [9]: 3.1% (inactive)
- inhibition of viability [10]: 9.4% (inactive)
- viability decrease (inhibition) [11]: -9.4% (inactive)
- viability decrease (inhibition) [12]: -3.5% (inactive)

SMILES: CCCCCCCCCCCCNCCNCCNCC(=O)O
- nuclear beta-catenin stimulation ([5]; at 10 µM): 92.8% (active)
- nuclear beta-catenin stimulation ([5]; stimulation, at 2 µM): 1.1%
- insulin secretion stimulation [6]: -0.3% (inactive)
- viability decrease [7]: 98.8% (active)
- tube area decrease [8]: 74.7% (active)
- GLP1 secretion stimulation [9]: 2.6% (inactive)
- inhibition of viability [10]: 99.3% (active)
- viability decrease (inhibition) [11]: 100% (active)
- viability decrease (inhibition) [12]: 101% (active)

SMILES: O=C(N[C@H]1N=C(c2ccccc2F)c2cccc3c2N(CC3)C1=O)c1cc2ccccc2[nH]1
- nuclear beta-catenin stimulation ([5]; at 10 µM): 1.3% (inactive)
- nuclear beta-catenin stimulation ([5]; stimulation, at 2 µM): 1.4%
- insulin secretion stimulation [6]: 3.5% (inactive)
- viability decrease [7]: 44.4% (inactive)
- tube area decrease [8]: 8.5% (inactive)
- GLP1 secretion stimulation [9]: 1.8% (inactive)
- inhibition of viability [10]: 54.9% (active)
- viability decrease (inhibition) [11]: 56.9% (active)
- viability decrease (inhibition) [12]: 29.7% (inactive)

SMILES: CCC1(c2ccccc2)CCC(=O)NC1=O (stereo not given)
- nuclear beta-catenin stimulation ([5]; at 10 µM): 0.3% (inactive)
- nuclear beta-catenin stimulation ([5]; stimulation, at 2 µM): 0.1%
- insulin secretion stimulation [6]: -2.9% (inactive)
- viability decrease [7]: -12.8% (inactive)
- tube area decrease [8]: -0.6% (inactive)
- GLP1 secretion stimulation [9]: 2.8% (inactive)
- inhibition of viability [10]: -2.8% (inactive)
- viability decrease (inhibition) [11]: 49.4% (inactive)
- viability decrease (inhibition) [12]: 6.55% (inactive)

SMILES: CC1=C(C(=O)O)N2C(=O)[C@@H](N)[C@H]2SC1
- nuclear beta-catenin stimulation ([5]; at 10 µM): -0.8% (inactive)
- nuclear beta-catenin stimulation ([5]; stimulation, at 2 µM): 0.3%
- insulin secretion stimulation [6]: 0.4% (inactive)
- viability decrease [7]: 9.7% (inactive)
- tube area decrease [8]: -6.3% (inactive)
- GLP1 secretion stimulation [9]: 4.2% (inactive)
- inhibition of viability [10]: 13.3% (inactive)
- viability decrease (inhibition) [11]: 33.8% (inactive)
- viability decrease (inhibition) [12]: 21.2% (inactive)

SMILES: CCc1ccc(C2CCNCC2)cc1
- nuclear beta-catenin stimulation ([5]; at 10 µM): -1.4% (inactive)
- nuclear beta-catenin stimulation ([5]; stimulation, at 2 µM): -0.7%
- insulin secretion stimulation [6]: 4% (inactive)
- viability decrease [7]: -2.8% (inactive)
- tube area decrease [8]: 1.2% (inactive)
- GLP1 secretion stimulation [9]: -5.6% (inactive)
- inhibition of viability [10]: 24.1% (inactive)
- viability decrease (inhibition) [11]: 9% (inactive)
- viability decrease (inhibition) [12]: -8.7% (inactive)

SMILES: Oc1ccc([C@H]2CNCc3c2ccc(O)c3O)cc1O
- nuclear beta-catenin stimulation ([5]; at 10 µM): 0.8% (inactive)
- nuclear beta-catenin stimulation ([5]; stimulation, at 2 µM): 0.2%
- insulin secretion stimulation [6]: 3.5% (inactive)
- viability decrease [7]: 86.5% (active)
- tube area decrease [8]: 13.1% (inactive)
- GLP1 secretion stimulation [9]: 23.9% (active)
- inhibition of viability [10]: 57.5% (active)
- viability decrease (inhibition) [11]: 60.8% (active)
- viability decrease (inhibition) [12]: 38.4% (inactive)

SMILES: ClCCCN1CCN(c2cccc(Cl)c2)CC1
- nuclear beta-catenin stimulation ([5]; at 10 µM): -0.9% (inactive)
- nuclear beta-catenin stimulation ([5]; stimulation, at 2 µM): -2.6%
- insulin secretion stimulation [6]: 1.1% (inactive)
- viability decrease [7]: 15% (inactive)
- tube area decrease [8]: -11.1% (inactive)
- GLP1 secretion stimulation [9]: 1.5% (inactive)
- inhibition of viability [10]: 42.8% (inactive)
- viability decrease (inhibition) [11]: 26.2% (inactive)
- viability decrease (inhibition) [12]: 50.1% (active)

SMILES: C[C@H]1CNCCc2ccc(Cl)cc21
- nuclear beta-catenin stimulation ([5]; at 10 µM): 2.8% (inactive)
- nuclear beta-catenin stimulation ([5]; stimulation, at 2 µM): 0.8%
- insulin secretion stimulation [6]: 16.9% (inactive)
- viability decrease [7]: -1.35% (inactive)
- tube area decrease [8]: -10.5% (inactive)
- GLP1 secretion stimulation [9]: 6.1% (inactive)
- inhibition of viability [10]: 1.7% (inactive)
- viability decrease (inhibition) [11]: 45.3% (inactive)
- viability decrease (inhibition) [12]: 0.95% (inactive)

SMILES: CNC(=O)Oc1cc(C)c(/C=C/c2cncc(C(=O)NC)c2)c(C)c1
- liver cell % of control [1]: 111%
- parasite % of control [1]: 110% (inactive)
- percent of negative control (+Dex) [2]: 107% (inactive)
- z-score [2]: 1.96
- z-score [13]: -0.2 (inactive)
- z-score [14]: -0.101 (inactive)
- EGFP object count [3]: 1
- EGFP/DsRed ratio [3]: 0.0984 (inactive)
- fraction signal [4]: -0.0105 (inactive)
- z-score ([15]; MELAS cybrid survival, CellTiter-Glo 48 h, stronger effect = higher value): -0.555 (inactive)
- z-score ([15]; Rieske KO mouse fibroblast survival, CellTiter-Glo 72 h): 0.0985

SMILES: O=C(CBr)Nc1ccc(Cl)cc1C(=O)c1ccccc1F
- nuclear beta-catenin stimulation ([5]; at 10 µM): -1.3% (inactive)
- nuclear beta-catenin stimulation ([5]; stimulation, at 2 µM): -1%
- insulin secretion stimulation [6]: 18.8% (inactive)
- viability decrease [7]: 84.8% (active)
- tube area decrease [8]: 108% (active)
- GLP1 secretion stimulation [9]: 21.4% (active)
- inhibition of viability [10]: 57.5% (active)
- viability decrease (inhibition) [11]: 95.3% (active)
- viability decrease (inhibition) [12]: 64.7% (active)
